PubChem BioAssay AID1233 (SRMLSC, 2008)
Entries with a potency or affinity are not part of this list. The source made the active and inactive calls.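 How the source made its calls: active means a dose-response curve fit returns a half-maximal inhibitory concentration, extrapolated values included; inactive means the fit returns no such concentration.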

biological target: HMG-CoA reductase [Enterococcus faecalis] (UniProt Q9FD70); assay: class II HMG-CoA reductase inhibition potency – biochemical, Enterococcus faecalis, confirmation (AID 1233);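 further: 0% = full reaction carrier wells and 100% = background wells lacking mevalonate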; settings: purified E. faecalis HMGR, NADPH absorbance 340 nm kinetics; series mostly up to 100 µM; inhibition: at the top concentration

inhibition, inactive:
Cc1ccc(N2CCN(C(=O)c3ccccc3NC(=O)/C=C\C(=O)O)CC2)cc1 -3.89%
CCc1c(C)sc(NC(=O)C2CC2c2ccccc2)c1C(N)=O (stereo not drawn) -0.13%
Nc1ccc(C(=O)Nc2ccc(OC(F)(F)C(F)F)c(NC(=O)c3ccc(N)cc3)c2)cc1 -4.86%
O=[N+]([O-])/C(=C\Nc1ccccc1Cl)S(=O)(=O)c1ccccc1 -3.66%
Cn1nc([N+](=O)[O-])nc1Sc1nnnn1-c1ccc(C(=O)O)cc1 -3.35%
O=C(CN1CCC2(CC1)OCCO2)c1ccc2cc[nH]c2c1 1.36%
C/C(=N/NC(=O)c1cc(O)c(O)c(O)c1)c1ccc([N+](=O)[O-])cc1 7.14%
OCC1CCCN(C(=S)Nc2ccc(Nc3ccccc3)cc2)C1 (stereo not drawn) -3.22%
Cc1ccc(-c2cc(C(=O)O)n(-c3ccc(S(N)(=O)=O)cc3)n2)cc1 -2.07%
COC(=O)c1ccccc1NC(=O)CSc1nnc(CNS(=O)(=O)c2ccc(C)cc2)n1C -6.83%
COCCCNC(=O)CN(c1cc(Cl)ccc1OC)S(=O)(=O)c1ccc(C)c([N+](=O)[O-])c1 0.76%
O=C(COC(=O)c1cccnc1)c1ccc(Cl)c(Cl)c1 2.21%
COC(=O)c1sccc1-c1ccc(C(=O)Nc2cccnc2)o1 -1.88%
Cc1cc(NC(=O)c2c(F)cccc2Cl)no1 -2.21%
CN(CCC#N)C(=O)COC(=O)c1ccc(Cl)c(S(=O)(=O)N(C)c2ccccc2)c1 2.03%
COc1ccccc1N1CCN(CC(=O)c2c(N)n(C)c(=O)n(C)c2=O)CC1 -3.15%
Cn1cnnc1Sc1ccc(C(=O)OCC(=O)NC2CC2)cc1[N+](=O)[O-] -7.72%
O=C(COC(=O)/C=C/c1cn(-c2ccccc2)nc1-c1cccnc1)Nc1ccc(Cl)cc1Cl -18.4%
NNC(=O)C1CC1c1ccc(Cl)cc1 (stereo not drawn) -8.07%
CCCCOC(=O)NCN1C(=O)C2C3C=CC(C3)C2C1=O (stereo not drawn) 0.54%
Cc1ccc2nc(-c3sc4nc(C)ccc4c3N)[nH]c2c1 -3.66%
COc1cc(OC)cc(C(=O)NC(C(=O)O)C23CC4CC(CC(C4)C2)C3)c1 (stereo not drawn) -10.5%
O=C(NN1S(=O)(=O)c2ccccc2S1(=O)=O)c1ccc(Br)cc1 -12.5%
Cc1ccc(C(=O)c2c(NC(=O)c3ccccc3)sc(C)c2C)cc1 -8.21%
Cc1[nH]nc2c1C(c1ccsc1)C1=C(CC(C)(C)CC1=O)N2 (stereo not drawn) -5.51%
c1ccc(-c2nnc(SCc3nnc(-c4cccs4)o3)o2)cc1 -3.7%
CN(C)c1ccc(P(=O)(OCc2ccccc2)C(O)c2ccncc2)cc1 (stereo not drawn) -0.24%
CCOCC(=O)OCC(=O)Nc1cc(OC)c([N+](=O)[O-])cc1C -10.1%
O=S1(=O)CC=C(CSC(=S)NC2CCS(=O)(=O)C2)C1 (stereo not drawn) -6.87%
Cc1cccc(Nc2nnc(SCC(=O)Nc3ncc(C(F)(F)F)cc3Cl)s2)c1C -4.11%
CSc1ccc(C2CC(=O)Nc3nc(SC)[nH]c(=O)c32)cc1 (stereo not drawn) -0.1%
COc1ccc(Cl)cc1NC(=O)CN(c1ccccc1)S(=O)(=O)N(C)C -8.3%
CC(C)N(C(=O)Cn1cnc2cc([N+](=O)[O-])ccc2c1=O)C(C)C -1.92%
O=C1NC(=O)/C(=C/C(=O)N2CCOCC2)S1 -3.27%
CN(C)S(=O)(=O)c1cccc(NC(=O)Cn2cc(C(F)(F)F)cc(Cl)c2=O)c1 -11.3%
OCCC1CN(Cc2cccs2)CCN1Cc1ccccc1 (stereo not drawn) -9.42%
CCS(=O)(=O)CCn1c([N+](=O)[O-])cnc1C -4.31%
O=C(CCCn1ncn2c(cc3occc32)c1=O)N1CCc2ccccc2C1 -2.7%
